Laboratory results taken from the supplement of paper PMC3334620.
Whole data set: some 33,000 sequences, median “E-score (-0.5 to 0.5)” near -0.054, cut for the highest 2% near 0.35. The full list was thinned out, with the highest values kept by preference.

target: T1, Stb5 (UniProt P38699); assay: PBM E-score (8-mer binding enrichment) (E-score (-0.5 to 0.5)); higher = stronger / more preferred TF binding; conditions: protein concentration: 200 nM; construct: GST-full length
T1 sequence: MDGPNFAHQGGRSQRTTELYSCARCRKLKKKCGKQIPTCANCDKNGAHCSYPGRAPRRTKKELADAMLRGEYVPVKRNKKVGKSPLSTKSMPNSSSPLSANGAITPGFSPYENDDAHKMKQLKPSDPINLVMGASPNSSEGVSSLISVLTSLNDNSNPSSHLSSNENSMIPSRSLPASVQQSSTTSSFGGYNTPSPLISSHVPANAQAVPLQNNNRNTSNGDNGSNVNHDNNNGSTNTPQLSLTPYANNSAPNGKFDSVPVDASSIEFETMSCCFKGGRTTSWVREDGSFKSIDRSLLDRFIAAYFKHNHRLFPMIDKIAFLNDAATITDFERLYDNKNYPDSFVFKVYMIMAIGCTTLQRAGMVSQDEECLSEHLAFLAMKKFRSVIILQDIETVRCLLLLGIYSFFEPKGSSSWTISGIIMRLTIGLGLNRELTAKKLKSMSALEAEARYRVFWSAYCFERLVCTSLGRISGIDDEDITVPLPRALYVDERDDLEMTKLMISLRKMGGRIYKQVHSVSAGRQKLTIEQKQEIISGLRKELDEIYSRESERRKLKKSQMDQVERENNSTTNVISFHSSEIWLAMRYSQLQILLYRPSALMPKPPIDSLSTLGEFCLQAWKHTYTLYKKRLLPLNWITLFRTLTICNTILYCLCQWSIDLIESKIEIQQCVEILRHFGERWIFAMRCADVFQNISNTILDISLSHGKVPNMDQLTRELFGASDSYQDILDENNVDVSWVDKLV
Method: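 Universal 'all 10-mer' protein binding microarrays (Agilent AMADID 015681) probed with GST-tagged S. cerevisiae TFs (full-length or DBD) made by in vitro transcription/translation (PURExpress), about 100-200 nM. Bound TF was detected with fluorescent anti-GST. Each ungapped 8-mer (which stands for itself and its reverse complement) is scored by the PBM enrichment score (E-score), a modified Wilcoxon-Mann-Whitney statistic from -0.5 to +0.5, computed with the Universal PBM Analysis Suite. Scale: above 0.35 generally sequence-specific binding.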

Point of comparison: CTATATCC, “PBM E-score” value 0.187. Against it:
- ATGAAACG — lower, 0.067
- GTTTGGGA — lower, -0.2
- CCGCGTTC — higher, 0.193
- GAGAGTGA — lower, -0.349
- CTATCACC — higher, 0.216
- ACATCCGC — higher, 0.339
- ATATCACA — lower, -0.0666
- ATCTCTCC — higher, 0.216
- ATATCCGC — higher, 0.402
- CTATCCGC — lower, 0.0573
- ATATCACC — higher, 0.436
- CTATCCGA — lower, 0.0404
- CTATCTCC — higher, 0.235
- ATATCCGG — higher, 0.294
- ATATCTCC — higher, 0.397
- ATATCCGA — higher, 0.37
- ATGGGTGA — lower, -0.12
- GACTTCCA — lower, -0.177
- AGAAAACA — lower, -0.128
- AGGTCGCA — lower, 0.0143
- CTGCTAAA — lower, 0.00756
- ACTCCATG — lower, -0.0336
- CTCAGAAC — lower, -0.191
- AATTGGCG — lower, 0.063
- GCCCCCAC — lower, 0.0261
- ATATACCC — higher, 0.371
- ATATGTCG — lower, 0.083
- ATATCCCG — higher, 0.275
- ATATCCCC — higher, 0.395
- CTATCCCC — higher, 0.276
- ATATTCCG — lower, 0.171
- ATATGTCC — higher, 0.406
- ATATACCG — higher, 0.34
- CTATGTCC — higher, 0.232
- ATATTCCC — higher, 0.372
- CTATACCC — higher, 0.229
- CTATTCCC — lower, 0.136
- AGTCTGGA — lower, 0.00288
- TCGATCGA — lower, -0.148
- GAGCTCAA — lower, 0.0147
- ACTGGCCG — lower, -0.0443
- TCGCTCCA — lower, -0.126
- AAATTCAG — lower, -0.221
- CAGCTGAG — lower, -0.231
- CCATGCAA — lower, -0.00387
- ACGTGGGA — lower, -0.265
- AGAAAAGG — lower, -0.103
- ATCAAACA — lower, -0.234
- CTATCGGA — higher, 0.402
- ATATCGGA — lower, 0.166
- GTATCGGA — higher, 0.263
- ATATATCA — lower, 0.0402
- ATATATCC — higher, 0.398
- ACCTTTAG — lower, 0.0714
- TAAGCCCA — lower, 0.0396
- AACGCGAC — lower, -0.173
- AATAGAAT — lower, -0.187
- GATAGGTA — lower, -0.0734
- GTCGGCAC — higher, 0.374
- AGCGGCAC — higher, 0.355
- CTCGGCAC — the same, 0.187
- ACCGGCAA — higher, 0.241
- ATCGGCAT — higher, 0.363
- ACCGGCAG — higher, 0.277
- CGCGGCAC — higher, 0.288
- ATCGGCAG — higher, 0.219
- ACCGGCAC — higher, 0.373
- ATCGGCAC — higher, 0.339
- GTCGGCAA — higher, 0.276
- GGCGGCAC — higher, 0.343
- ATTGGAGC — lower, -0.193
- TATCCTAA — lower, -0.109
- CATGTGGG — lower, -0.114
- CCATGGGC — lower, -0.0701
- AAATTGAC — lower, 0.0873
- AGCGGCCG — higher, 0.252
- AGCGGCCT — higher, 0.377
- AGCGGCAA — higher, 0.2
- AGCGGCAG — higher, 0.276
- AGCGGCCA — lower, 0.177
- AGCGGCAT — higher, 0.401
- AAGGCGGA — higher, 0.292
- AGCACGAC — lower, -0.2
- CTACGAGA — lower, -0.102
- AACATCCG — higher, 0.359
